Experiment [1] relates to XIP peptide (Xip251-270) binding. Nature of the experiment: XIP fragment 251-270 binding compounds – biochemical, small-molecule microarray, fluorescence 635/667 nm, 0.1 µg/mL protein, primary screen (AID 1182). The following applies: fluorescent protein binding, 635 nm, higher = more signal, called active from +8 up or from −8 down.
The subject of another experiment is XIP peptide (Xip251-270). Nature of the experiment: compounds binding XIP fragment 251-270 – biochemical, small-molecule microarray, fluorescence 635/667 nm, 0.5 µg/mL protein, primary screen (AID 1183). The following applies: fluorescence 635 nm, higher = more signal.
Experiment [2] in a line: blood-stage malaria parasite viability loss – strain 3D7, DAPI fluorescence, 100 nL, primary screen (AID 1184).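 Further: parasites grown inside human red blood cells in medium with human serum.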 The following applies: P. falciparum 3D7 growth, 3 d, higher = more signal.
For experiment [3], the target named is Homeobox protein Hox-A13 (Mus musculus) (UniProt Q62424). Nature of the experiment: disruptors of Hoxa13 oligonucleotide interaction – biochemical, fluorescence polarization, labeled oligonucleotide, primary screen (AID 1185). The following applies: Hoxa13:DNA binding, 15 min, higher = more signal, called active from +8 up or from −8 down. For orientation: Polarisation of emitted light reports the rotation of a fluorescent probe.
Sequence of Homeobox protein Hox-A13 (Mus musculus) (Q62424 whole entry, looked up): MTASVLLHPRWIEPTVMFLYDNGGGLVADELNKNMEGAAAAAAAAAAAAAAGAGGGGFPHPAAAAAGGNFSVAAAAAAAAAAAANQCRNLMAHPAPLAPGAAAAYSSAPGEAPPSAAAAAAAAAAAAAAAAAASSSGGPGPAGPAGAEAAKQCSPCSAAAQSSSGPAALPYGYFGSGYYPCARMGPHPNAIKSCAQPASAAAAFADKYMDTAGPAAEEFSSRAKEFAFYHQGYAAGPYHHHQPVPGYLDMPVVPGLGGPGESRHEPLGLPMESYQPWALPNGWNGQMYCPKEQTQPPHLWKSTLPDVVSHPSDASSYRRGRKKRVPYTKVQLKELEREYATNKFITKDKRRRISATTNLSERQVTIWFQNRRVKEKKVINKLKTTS

A short description of experiment [4]: blockers of DNA damage checkpoint Chk1 activation – imaging, HeLa, hydroxyurea, phospho-Chk1 antibody, percent positive cells, primary screen (AID 1186). Conditions: hydroxyurea-induced phospho-Chk1 immunofluorescence imaging, higher = more signal.
A short description of experiment [5]: blockers of DNA damage checkpoint Chk1 activation – imaging, HeLa, hydroxyurea, phospho-Chk1 nuclear intensity, primary screen (AID 1187). The following applies: hydroxyurea-induced phospho-Chk1 immunofluorescence imaging, higher = more signal.

The source made the active and inactive calls. Unless noted, how the calls were made is not given here.

Experimental findings from PubChem BioAssay are described below.

As for `CC(C)CON=C1C[C@@H](O)[C@@H](O)[C@@H]2[C@@H]3C(=O)N(C[C@@H]4CCCO4)C(=O)[C@@H]3CC[C@H]12`, the composite z-score in experiment [1] is -0.125 (inactive); in the experiment with XIP peptide (Xip251-270), 0.0241. Besides, the figures for the z-score in experiment [2] and in experiment [3] were -0.421 and -1.58 (inactive), respectively.

For `CCOC(=O)[C@H](Cc1ccccc1)NC(=O)CCC1CC(OC(=O)NCc2ccc3c(c2)OCO3)CC2(CCCC(COC(=O)NCC(c3ccccc3)c3ccccc3)O2)O1` (some centres not stated), the results for the composite z-score (in experiment [1]; in the experiment on XIP peptide (Xip251-270)) were 0.48 (inactive) and 0.308, respectively. Besides, the z-score in experiment [2] is -0.909; in experiment [3], -3.45 (inactive).

On to `CCc1cc2c(nc1CC)CCN(CCC(C)=NOC(C)CN1CCCc3nc(C)c(C)cc31)C2` (configuration not stated), for which the composite z-score in experiment [1] was 1.36 (inactive); in the experiment on XIP peptide (Xip251-270), 0.561. The figures for the z-score in experiment [2] and in experiment [3] were 0.74 and -9.89 (active), respectively.

As to `COc1ccc(O[C@H]2C=C[C@@H](c3ccccc3)O[C@@H]2COC(=O)CCC(C)=NO[C@H](C)c2cn([C@@H]3COC[C@H]3O)nn2)cc1`, the figures for the composite z-score (in experiment [1]; in the experiment on XIP peptide (Xip251-270)) were 0.0628 (inactive) and 0.596, respectively. In addition, the z-score is -1.52 in experiment [2] and -6.96 (inactive) in experiment [3].

Turning to `CCN1C(=O)[C@H]2[C@H]3[C@H](O)[C@H](O)CC(=NOCC=C(C)CCC=C(C)C)[C@H]3CC[C@H]2C1=O`, the values for the composite z-score (in experiment [1]; with XIP peptide (Xip251-270)) were 1.09 (inactive) and 0.762, respectively. Moreover, the z-score in experiment [2] was 1.97; in experiment [3], 0.0102 (inactive).

Regarding `COc1ccc([Si](C)(C)[C@H]2[C@H](CCO)O[C@@]3(C(=O)N(Cc4cccc(NC(=O)[C@H](C)O)c4)c4ccccc43)[C@@H]2C)cc1`, the composite z-score is -0.201 (inactive) in experiment [1] and 0.618 in the experiment on XIP peptide (Xip251-270). The z-score in experiment [2] is -2.74; in experiment [3], -6.16 (inactive); in experiment [4] it was -1.95 (inactive); in experiment [5], -0.667 (inactive).

With `CCOC(=O)CCN1C(=O)[C@H]2[C@H]3[C@H](O)[C@H](O)CC(=NOCc4ccccc4)[C@@H]3CC[C@H]2C1=O`, the composite z-score in experiment [1] is 0.204 (inactive); in the experiment with XIP peptide (Xip251-270), 0.635. For the same molecule, the z-score is 0.226 in experiment [2] and -4.34 (inactive) in experiment [3].

With `CC1CC/C=C\[C@H]2OC34C=CCN(C(C)C)C(=O)[C@H]3N(CCCO)C(=O)[C@@H]4C2C(=O)O1` (some centres not stated), the results for the composite z-score (in experiment [1]; with XIP peptide (Xip251-270)) were 0.94 (inactive) and -0.835, respectively. The z-score was -0.0943 in experiment [2], -2.96 (inactive) in experiment [3], -0.471 (inactive) in experiment [4] and -0.415 (inactive) in experiment [5].

For the molecule `Cc1cc2c(c(=O)o1)[C@H](O)[C@H]1O[C@H]1C2=O`, the composite z-score in experiment [1] was 0.326 (inactive); in the experiment with XIP peptide (Xip251-270) it was -0.311. The results for the z-score in experiment [2] and in experiment [3] were -0.811 and -4.87 (inactive), respectively.

With `CCOC(=O)[C@H](Cc1ccccc1)NC(=O)CCC1CC(OC(=O)NCc2ccc3c(c2)OCO3)CC2(CCCC(COC(=O)NCC3CCCCC3)O2)O1` (some centres not stated), the composite z-score in experiment [1] is -0.292 (inactive); with XIP peptide (Xip251-270) it was 0.646. In addition, the values for the z-score in experiment [2] and in experiment [3] were -1.96 and -2.6 (inactive), respectively.

For `CC(C)CON=C1C[C@@H](O)[C@@H](O)[C@@H]2[C@@H]3C(=O)N(Cc4ccccc4)C(=O)[C@@H]3CC[C@@H]12`, the composite z-score in experiment [1] was -0.347 (inactive); in the experiment with XIP peptide (Xip251-270), -0.229. Moreover, the z-score in experiment [2] is -0.388; in experiment [3] it was -0.596 (inactive).

With `CC(=O)OC[C@H]1O[C@H](C#CCCCc2ccccc2)C=C[C@@H]1OC(C)=O`, the composite z-score in experiment [1] is 1.05 (inactive); in the experiment with XIP peptide (Xip251-270) it was 0.505. Further, the z-score in experiment [2] is -0.107; in experiment [3], -5.95 (inactive).

`C#CCCCON=C1C[C@@H](O)[C@@H](O)[C@@H]2[C@@H]3C(=O)N(c4cccc(Oc5ccccc5)c4)C(=O)[C@@H]3CC[C@@H]12`: the composite z-score in experiment [1] is -0.0382 (inactive); with XIP peptide (Xip251-270) it was 0.481. In addition, the z-score was -1.96 in experiment [2] and -5.65 (inactive) in experiment [3].

Turning to `COc1ccc(O[C@H]2C=C[C@@H](c3ccccc3)O[C@@H]2COC(=O)CCC(C)=NOC[C@@H](C)[C@H](OCc2ccccc2)C(C)C)cc1`, the values for the composite z-score (in experiment [1]; in the experiment on XIP peptide (Xip251-270)) were 0.294 (inactive) and -0.794, respectively. Besides, the z-score is -0.925 in experiment [2] and -0.43 (inactive) in experiment [3].

`CCN(CC)c1ccc(N2CC=CC34O[C@@H]5/C=C\CCC(C)OC(=O)C5[C@H]3C(=O)N(CCCO)[C@@H]4C2=O)cc1` (some centres not stated): the results for the composite z-score (in experiment [1]; in the experiment with XIP peptide (Xip251-270)) were 0.217 (inactive) and 0.974, respectively. Besides, the z-score in experiment [2] is -0.0779; in experiment [3] it was -6.38 (inactive); in experiment [4], 0.0745 (inactive); in experiment [5] it was -0.0024 (inactive).

On to `CCOC(=O)CCN1C(=O)[C@H]2[C@H]3[C@H](O)C=CC(=O)[C@@H]3CC[C@H]2C1=O`, for which the composite z-score was 0.58 (inactive) in experiment [1] and 0.0156 in the experiment on XIP peptide (Xip251-270). Moreover, the values for the z-score in experiment [2] and in experiment [3] were -0.0439 and -0.525 (inactive), respectively.

For `O=C1[C@H]2[C@H]3[C@H](O)[C@H](O)CC(=NOC[C@@H](O)COCc4ccco4)[C@H]3CC[C@H]2C(=O)N1c1cccc(Oc2ccccc2)c1`, the composite z-score is 0.283 (inactive) in experiment [1] and 0.638 with XIP peptide (Xip251-270). Further, the values for the z-score in experiment [2] and in experiment [3] were 0.499 and 0.338 (inactive), respectively.

Turning to `CCc1cc2c(nc1CC)CCN(CCC(C)=NOC[C@@H](O)[C@H]1O[C@@H]3OC(C)(C)O[C@@H]3[C@H]1O)C2`, the composite z-score in experiment [1] is 0.221 (inactive); in the experiment on XIP peptide (Xip251-270), 0.267. For the same molecule, the figures for the z-score in experiment [2] and in experiment [3] were 0.204 and -5.4 (inactive), respectively.

`CCOC(=O)CCN1C(=O)[C@H]2[C@H]3[C@H](O)[C@H](O)CC(=NOC[C@@H](O)COCc4ccco4)[C@H]3CC[C@H]2C1=O`: the composite z-score is 0.378 (inactive) in experiment [1] and 0.328 in the experiment with XIP peptide (Xip251-270). In addition, the results for the z-score in experiment [2] and in experiment [3] were -1.44 and -3.71 (inactive), respectively.
